An excerpt weighted towards active compounds, which were near 6.5% of everything screened.
Abs 340nm: compound light absorbance at 340 nm, profiling panel, artefact control, biochemical, MLSMR library, data from PS, PMK, MK assays; compound absorbance at 340 nm, fold over control; fold change at 10 µM; 65,000 tested, under 10 active; AID 708, 2007;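 active means at 10 µM dose, initial 340 nm absorbance at least 2 fold that of control wells; inactive means change under 2 fold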;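 further: initial absorbance extrapolated from kinetic A340 decline of NADH oxidation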
PMK inhibit: S. pneumoniae PMK inhibitors, primary screen, biochemical, mevalonate pathway, pilot trial included | purified PMK, PK/LDH-coupled NADH absorbance 340 nm | inhibition, % at 10 µM | 65,000 tested, 0.49% active | AID 539, 2006;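 active means top-ranked compounds by inhibition in the single 10 µM screen, taking a fixed number of the strongest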
NADH coupling: inhibitors of PK/LDH coupling enzymes, profiling panel, artefact control, biochemical, MLSMR library | IC50, µM (top dose mostly 10 µM) | 65,000 tested, 0.02% active | coupled PK/LDH NADH assays, four targets;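 active means single-dose screening hits from any of four coupled enzyme assays that gave an IC50 when retested across doses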;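 further: the DPM-DC format reads NADH fluorescence rather than 340 nm absorbance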
Autofluor 339: intrinsic fluorescence of library compounds, ex339/em460 – biochemical, MLSMR library, data from DPM-DC assay, artefact control, profiling panel; compound autofluorescence, ex339/em460 nm, NADH buffer; stronger effect = higher value; 1 = no-compound wells, NADH background; AID 709, 2007; 65,000 tested, 5.5% active; fluorescence fold increase at 10 µM;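 active means at 10 µM, mean starting fluorescence two-fold or more over control wells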;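 further: signal is the first read of a kinetic run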
Spn MK inh: S. pneumoniae MK inhibitors, primary screen, biochemical, PK/LDH-coupled NADH absorbance; purified MK, PK/LDH-coupled NADH absorbance 340 nm; inhibition, % at 10 µM; 65,000 tested, 0.48% active; AID 555, 2006;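 active means ranked among the strongest by inhibition in the single 10 µM screen, a fixed top-ranked set picked for dose follow-up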
Spn DPM-DC inh: S. pneumoniae DPM-DC inhibitors, primary screen, biochemical, PK/LDH-coupled NADH fluorescence | purified DPM-DC | diphosphomevalonate decarboxylase (Streptococcus pneumoniae D39) | 65,000 tested, 0.49% active | calls only at 10 µM;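 active means the 320 compounds with the highest percent inhibition in the single-dose primary screen, excluding strongly autofluorescent ones, cut at about 32% in these data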;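 further: kinetic rate of NADH fluorescence loss reporting ADP formed by the decarboxylase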
Each line names hits and unclear results; the compound was inactive in the other large screens; [ ] = another dose, or the depositor's remark.

O=C(Nc1ccccc1-c1nc2ccccc2o1)c1ccc2c(c1)OCCO2	Autofluor 339 3.3 (not shown: Spn DPM-DC inh)
Clc1ccc2c(c1)[C@H]1OCC[C@H]1[C@@H](c1ccco1)N2	Autofluor 339 2.27, Spn DPM-DC inh active[fluoresces]
CC(C)n1c(=N)c(C(=O)NCCc2ccccc2)cc2c(=O)n3ccccc3nc21	Autofluor 339 5.06 (not shown: Spn DPM-DC inh)
CCN=C1Cn2c(nc3scc(-c4ccccc4)c3c2=O)CN1CC	Autofluor 339 2.37
O=C(NCC1CCCO1)C1CC(c2ccc(Cl)c(Cl)c2)=NO1 (stereo not given)	none
O=C1CCCc2c1nc(-c1ccco1)n2O	Autofluor 339 3.9 (not shown: Spn DPM-DC inh)
Cc1ccc2cc3c(NC(=O)CC(C)C)nn(C)c3nc2c1	none
COc1ccc(C2C=C(c3ccccc3)Nc3ncnn32)cc1 (stereo not given)	Autofluor 339 3.39 (not shown: Spn DPM-DC inh)
CC(=O)c1ccc(-c2nc3c4ccccc4ccn3c2C(C)=O)o1	Autofluor 339 2.2 (not shown: Spn DPM-DC inh)
Cc1nc2sc(C(c3ccccc3)N3CCN(c4ccccc4F)CC3)c(O)n2n1 (stereo not given)	none
N#Cc1nc(-c2ccco2)oc1N1CCC(C(N)=O)CC1	Autofluor 339 3.93 (not shown: Spn DPM-DC inh)
CCOC(=O)C1=C(N)OC2=C(C(=O)CCC2)C1c1cccnc1 (stereo not given)	none
Cc1ccc2cc3c(NC(=O)c4ccco4)nn(CC(C)C)c3nc2c1	Autofluor 339 3.9 (not shown: Spn DPM-DC inh)
CNC(=O)C1CC(=O)N(c2ccc(C)cc2)C1 (stereo not given)	none
CCOc1ccccc1CN(Cc1ccco1)S(=O)(=O)c1ccc(-n2cnnn2)c(OC)c1	none
Cn1nnc2c(NCc3ccco3)nccc21	Autofluor 339 2.11 (not shown: Spn DPM-DC inh)
CCOc1cc2[nH]c(=O)n(Cc3ccc(C(=O)NCCOC)cc3)c(=O)c2cc1OCC	Spn DPM-DC inh active
Cc1ccc(NC(=O)N2CCC(c3nc4c(nnn4Cc4cccc(Cl)c4)c(=O)[nH]3)CC2)cc1	none
CCOc1ccccc1OCCCCN1CCCC1	Spn MK inh 50.0
O=C(COC(=O)c1ccccc1NC(=O)c1ccco1)NCCC1=CCCCC1	Autofluor 339 2.03 (not shown: Spn DPM-DC inh)
CC(C)(C)NC(=O)Nc1ccc2nccnc2c1	Autofluor 339 2.2 (not shown: Spn DPM-DC inh)
Cc1ccc(N(C(=O)Cn2nnc3ccccc32)C(C(=O)NC2CCCCC2)c2cn(C)nc2C)cc1 (stereo not given)	none
CCCCCNC(=O)C(C#N)c1nc2ccccc2nc1N1CCCC1 (stereo not given)	Autofluor 339 2.44
CCC(=O)Oc1ccc2c(C)c(Cl)c(=O)oc2c1	Autofluor 339 2.18 (not shown: Spn DPM-DC inh)
Cc1ccc(CNC(=O)c2cn(C3CCCC3)c(=O)c3c2c2ccccc2n3C)o1	Autofluor 339 2.12 (not shown: Spn DPM-DC inh)
O=C(CSc1nc2ccccc2c(=O)[nH]1)Nc1ccc(S(=O)(=O)N2CCCC2)cc1	none
CCC1(C)Cc2nc3sc(C(=O)O)c(N)c3cc2CO1 (stereo not given)	none
Cc1ccc(C2CC(c3cccs3)n3nc(N)nc3N2)cc1 (stereo not given)	Autofluor 339 2.26 (not shown: Spn DPM-DC inh)
Cc1cccc(-n2c(SCC(=O)NCc3ccco3)nnc2-c2ccco2)c1	none
O=C(CSc1cc(Cl)ccc1Cl)NCC1CCCO1 (stereo not given)	PMK inhibit 25.0
Cc1cccc(CN2CCN(c3ccccn3)CC2)c1	Spn MK inh 48.0
Cc1cc(C(=O)N2CCN(C(=O)C3CCCO3)CC2)no1 (stereo not given)	none
C=C(C)Cn1c(CCCNC(=O)C(C)(C)C)nc2ccccc21	none
N#Cc1nc(-c2cccs2)oc1NCC1CCCO1 (stereo not given)	Autofluor 339 2.26 (not shown: Spn DPM-DC inh)
Oc1oc(-c2ccco2)nc1C=Nc1cccc(Cl)c1	none
COc1ccccc1-c1nnc(NC(=O)c2ccc(S(=O)(=O)N(C)C)cc2)o1	none
COc1ccc2c(c1)cc1n2CCN2CCCN=C12	Autofluor 339 2.1
CCCN(CCC)C(=O)CSc1nc2ccccc2c(=O)n1C1CCCC1	none
C[C@@H]1C[C@H](O)c2cc(Cl)ccc2N1	none
CCCCn1cnc2c(cnn2-c2ccc(F)cc2)c1=O	none
CC(C)OC(=O)Cn1cnc2ccc(Br)cc2c1=O	none

Screens as filed in PubChem.
